# Hits are enriched below; roughly 12% of the tested compounds scored in any of these assays.
# HP1b chromo inh = HP1-beta chromodomain-methylated histone interaction inhibition | 390,000 compounds, 0.56% hits | AlphaScreen HP1-beta / biotin-H3K9me3 peptide binding | P83916 | Potency, µM (doses to about 114 µM), inactives show at the highest dose activity change, negative = inhibition, most hits filed as inhibitors; further: nearly all actives have a fitted effect of over 70% in size
#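 Compound inhibition of the preformed complex between 50 nM HP1-beta and 50 nM biotinylated H3K9me3 peptide was read by AlphaScreen. Buffer was PBS pH 7.4 with 0.01% Tween-20. Incubations ran 30 min at room temperature, with 10 ug/mL donor/acceptor beads.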
# L3MBTL1 block = blocks human L3MBTL1. 230,000 compounds, 0.66% hits. Q9Y468. AlphaScreen L3MBTL1–H3K9me1 peptide binding. Potency, µM (titrated, usually from 57.1 µM), for inactives: top-dose activity, negative = inhibition, actives largely listed as inhibitors; further: on the % scale 0 is the no-effect control and ±100 the full control effect; nearly all actives have a fitted effect of over 60% in size
# Target sequence (Q9Y468 whole entry, looked up): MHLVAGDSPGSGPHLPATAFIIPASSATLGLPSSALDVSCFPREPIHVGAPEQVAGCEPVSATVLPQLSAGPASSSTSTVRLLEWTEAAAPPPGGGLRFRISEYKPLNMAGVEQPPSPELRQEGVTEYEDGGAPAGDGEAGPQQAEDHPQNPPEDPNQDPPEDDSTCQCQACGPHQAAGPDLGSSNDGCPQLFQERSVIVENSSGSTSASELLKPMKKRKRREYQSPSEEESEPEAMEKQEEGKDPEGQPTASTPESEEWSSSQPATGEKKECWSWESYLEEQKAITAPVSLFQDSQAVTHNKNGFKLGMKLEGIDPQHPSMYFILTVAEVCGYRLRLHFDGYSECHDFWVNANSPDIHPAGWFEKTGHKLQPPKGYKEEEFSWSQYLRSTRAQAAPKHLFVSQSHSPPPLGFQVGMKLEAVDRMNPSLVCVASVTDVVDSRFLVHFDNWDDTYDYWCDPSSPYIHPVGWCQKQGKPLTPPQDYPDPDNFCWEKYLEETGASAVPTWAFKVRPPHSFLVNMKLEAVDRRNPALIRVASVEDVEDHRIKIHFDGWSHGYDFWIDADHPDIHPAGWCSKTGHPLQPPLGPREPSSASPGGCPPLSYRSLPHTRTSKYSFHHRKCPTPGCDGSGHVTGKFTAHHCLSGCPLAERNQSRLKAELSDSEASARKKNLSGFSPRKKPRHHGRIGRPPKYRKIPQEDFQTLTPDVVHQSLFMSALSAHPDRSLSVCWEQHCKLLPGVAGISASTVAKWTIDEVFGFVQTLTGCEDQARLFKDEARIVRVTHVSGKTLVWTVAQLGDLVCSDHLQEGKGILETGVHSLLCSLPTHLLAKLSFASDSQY
#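 AlphaScreen assay: L3MBTL1 (50 nM final) was preincubated 30 min at room temperature with biotinylated H3(1-15)K9me1 peptide (75 nM final), then 30 min with library compounds; streptavidin donor and nickel chelate acceptor beads (10 ug/mL final) added, 30 min dark.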
# G9a block = inhibitors of human histone lysine methyltransferase G9a; AID 504332; Q96KQ7; 350,000 compounds, 8.8% hits; G9a H3K9 monomethylation, AlphaScreen, 2 h; Potency, µM (doses to about 102 µM), without a hit: top-dose activity, negative = inhibition, hits mostly inhibitors; further: on the % scale 0 is the no-effect control and ±100 the full control effect; nearly all actives have a fitted effect of over 75% in size
#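 Chemiluminescent proximity detection of H3K9 monomethylation, read after 10 min bead incubation in the dark. Reaction: 20 nM G9a, 500 nM biotin-H3K9 peptide, 20 uM SAM cofactor, 2 h, room temperature, following 15 min enzyme-compound preincubation.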
# JMJD2A Tudor = JMJD2A Tudor domain (human) inhibition. O75164. Potency, µM (doses to about 114 µM), for the others: at the top dose activity change, negative = inhibition, usual class: inhibitors. 390,000 compounds, 4.4% hits. AlphaScreen JMJD2A-Tudor / H3K4me3 peptide binding. AID 504339; further: on the % scale 0 is the no-effect control and ±100 the full control effect; nearly all actives have a fitted effect of over 50% in size
# Sfp inh = blocks B. subtilis Sfp PPTase activity; AID 1490; 310,000 compounds, 3.5% hits; Q9F4F7; Biochemical Sfp PPTase activity, qHTS; Potency, µM, for inactives: largest response in the series, negative = inhibition, usual class: inhibitors;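 further: the enzyme is Sfp with the accession as filed and its product quenches rhodamine fluorescence; 0% = enzyme reaction without inhibitor and -100% = no enzyme wells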
#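 Fluorescence-quenching assay with 15 nM Sfp, 5 uM rhodamine-CoA and 12.5 uM BHQ-2-labelled ybbR peptide in pH 7.6 Hepes/MgCl2 buffer. Enzyme was pre-incubated with compound for 15 min at room temperature. Rate was taken from the 30-min fluorescence change (525/598 nm).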
# BAZ2B inh = blocks human BAZ2B; AID 504333; 360,000 compounds, 4.4% hits; Potency, µM (highest dose often 114 µM), for inactives: top-dose activity change, negative = inhibition, usual class: inhibitors; AlphaScreen BAZ2B-H3K14Ac peptide displacement; further: on the % scale 0 is the no-effect control and ±100 the full control effect; nearly all actives have a fitted effect of over 60% in size
#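 AlphaScreen displacement: compounds (up to 110uM) incubated 30 min at room temperature with a preformed 50 nM BAZ2B/50 nM biotinylated H3K14Ac peptide complex in PBS pH 7.4 with Tween-20. Donor and acceptor beads at 10 ug/mL final added, 20 min light-protected before reading.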
# An asterisk follows results filed as active; ? = inconclusive; / = no result given; ! = not confirmed by another sample; [ ] = dose if it differs, or a comment. The call rests on the fitted dose curve; in most records, active means well fitted curve in the direction sought with a large enough effect; inconclusive means small, poorly fitted or top-dose-only effect, or another doubt; inactive means no such curve, though single readings can be large; an effect the other way counts as inactive or inconclusive. Potency means the concentration at half of the fitted maximal effect.
SMILES,HP1b chromo inh,L3MBTL1 block,G9a block,JMJD2A Tudor,Sfp inh,BAZ2B inh
O=C(Nc1cccc(Cl)c1)Nc1ccccc1OCc1cc(=O)n2ccccc2n1,11.5%[57 µM],/,1.6%[59 µM],-15.3%,/,2.7%
CCN(CC)C(=O)CSc1nc(C)cc(-c2cccs2)c1C#N,1.8%,?,10µM*,56.2µM*,39.8µM*,-15.6%
C(=N\c1nccs1)/Nc1nccs1,-77.3%,-1.2%,28.2µM*,35.5µM*,-21.2%,79.4µM*
COc1ccc(C(=O)COC(=O)c2ccc(Cl)nc2)cc1OC,30.9%,3.8%,?,-2.8%,/,9.3%
C#CCOCCOCCOCCNc1nc(N2CCN(C(=O)[C@H](CCCCN)n3cc([C@@H](N)CC(C)C)nn3)CC2)nc(N2CCN(C(=O)[C@H](Cc3cc4ccccc4[nH]3)n3cc([C@@H](N)Cc4ccc(O)cc4)nn3)CC2)n1,-14.5%,-7.6%,39.1%[59 µM],17.8µM*,-17.4%,2.0%
COc1ccc(N2CC(NC(=O)C(c3ccccc3)c3ccccc3)CC2=O)cc1OC (stereo not drawn),41.2%,/,?,1.0%,/,-4.8%
Cc1cnc(NC(=O)COc2ccccc2Cl)s1,9.9%,0.5%,56.2µM*,-18.2%,18.1%,1.2%
CC1N(C)c2cccc3cccc(c23)N1C,?,-18.8%,2µM*,-32.3%[57.1 µM],-10.9%,50.1µM*
CCN(CC)CCn1c(-c2ccccc2)nc2c(NCCOC)nc(C)nc21,/,/,/,/,27.5%,/
CC1=NN(C(N)=S)C(=O)C1N=Nc1c(C)cc(C)cc1C (stereo not drawn),6.1%,/,6.9%,-13.2%,-6.5%,?
CO/N=C(\C(=O)N[C@@H]1C(=O)N2C(C(=O)O)=C(COC(C)=O)CS[C@@H]12)c1csc(N)n1,/,/,-38.8%[12.7 µM],/,?,/
CCc1ccccc1NC(=O)CN1C(=O)CCSc2ccc(S(=O)(=O)N3CCCC3)cc21,10.0%[57 µM],/,13.3%[59 µM],-9.6%,/,-4.1%
Cc1cccc(CN2C(=O)c3ccccc3Sc3ccc(C(=O)NCc4cccs4)cc32)c1,19.6%,/,4.4%[59 µM],-22.9%,/,-4.9%
CCOC(=O)Cc1ccc(NC(=O)N2CCOc3ccc(C)cc32)cc1,38.6%,/,-17.3%[59 µM],-12.5%,/,-12.7%
C=CCNC(=S)NNC(=O)C(CCCC)CC(C)(C)O (stereo not drawn),47.6%,-6.2%,?,-5.0%,17.8µM*,?
Cc1ccccc1NC(=O)N1CCC(CN2CCCC2)CC1,31.7%,/,-3.9%[59 µM],-0.7%,/,6.6%
CC1(C)CC(=O)C2=C(C1)N(c1cccnc1)C(N)=C(C#N)C2c1cccs1 (stereo not drawn),42.0%,-5.5%,-14.5%[59 µM],-10.6%,?,-4.1%
N#C/C(=C\c1ccc(O)c(O)c1)C(=O)NCCCCc1ccccc1,/,/,/,/,79.4µM*,/
COc1ccc(NC(=O)CN2CCN(CC(=O)Nc3ccccc3F)CC2)c(OC)c1,41.8%,-5.4%,31.6µM*!,-10.8%,4.4%,9.3%
CC1(C)OC2C(CO)OC(n3cnc4c(=S)nc[nH]c43)C2O1 (stereo not drawn),?,5.2%,8.91µM*,?,15.8µM*,50.1µM*
Cc1cc2c(s1)c1cnn(Cc3cc(C(F)(F)F)ccc3F)c(=O)c1n2C,/,/,/,-29.5%,/,/
O=C1[C@@H]2[C@H]3[C@H](O)[C@H](O)C/C(=N/OCc4ccccc4)[C@H]3CC[C@H]2C(=O)N1c1ccc(F)cc1F,/,/,/,/,14.4%,/
CCn1c(CN2CCCCC2)nc2cc(NC(=O)c3cccc([N+](=O)[O-])c3)ccc21,44.0%,/,-27.6%[59 µM],-24.8%,/,-33.7%
O=C1NN(c2cccc(Br)c2)C(=O)/C1=C\c1ccccc1,0.4%,/,20µM*,-32.6%,79.4µM*,-34.9%
CC12CCC(C(=O)n3c1nc1ccccc13)C2(C)C (stereo not drawn),25.1%,-1.6%,-4.0%,-7.7%,10.0%,-1.7%
O=C(CSc1nnc(Cc2cccs2)n1Cc1ccco1)Nc1ccc(Cl)cc1Cl,14.3%,-7.8%,?,-18.0%,28.2µM*,?
CCOC(=O)c1c(C)[nH]c(C2=NNC(=Nc3ccccc3)SC2)c1C,?,-18.9%,44.7µM*,?,39.8µM*,-37.5%

# Screening results (PubChem)
